Screens as filed in PubChem BioAssay.
hcDAF12 agonist: activators of H. contortus DAF-12 nuclear receptor | AID 652067 | activation, % at 6.8 µM | HEK293 hcDAF-12 lit1-tk-luc reporter, luminescence; 0% DMSO, 100% Δ7-dafachronic acid | hit rate 1.4% among 370,000;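 active = activation above the mean of all tested compounds plus 3 SD, cut at about 5.5% in these data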;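 also: 100% = response to 3 µM Δ7-dafachronic acid high control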
hgDAF-12 ag: agonists of H. glycines DAF-12 nuclear receptor; activation, % at 6.8 µM; hit rate 1.8% among 370,000; HEK293 GAL4-hgDAF12 UAS-luciferase reporter, agonist luminescence; normalized to butyrate control;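 active = activation above a cutoff set at the mean of all screened compounds plus 3 SD, cut at about 10% in these data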;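 also: 0% = DMSO wells and 100% = sodium butyrate wells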
ssDAF-12 act: activates DAF-12 receptor from parasite S. stercoralis; AID 652126; activation, % at 6.8 µM; hit rate 1% among 370,000; HEK293 ssDAF-12/GRIP1 lit1-tk-luc reporter, luminescence; % of 3 µM dafachronic acid response;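 active = activation above the mean over all tested compounds plus 3 SD, cut at about 0.9% in these data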;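 also: 0% = DMSO-only wells and 100% = 3 µM delta7-dafachronic acid wells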
DAX1 inh-1: DAX1 (NR0B1) inhibition, primary screen; HEK293T StAR-luciferase reporter, SF-1/DAX-1 repression relief; inhibition, % at 6.8 µM; hit rate 1.1% among 370,000;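 active = inhibition above the mean over all tested compounds plus 3 SD, cut at about 3.6% in these data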;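 also: 0% = DAX-1 cells with DMSO and 100% = cells lacking DAX-1 with DMSO; higher inhibition means more luminescence from relief of DAX-1 repression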
DAX1 inh-2: inhibitors of human orphan nuclear receptor DAX1 (NR0B1); hit rate 0.99% among 340,000; P51843; inhibition, % at 6.75 µM; HEK293 Gal4-DAX1 luciferase reporter, luminescence;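 active = inhibition above the mean over all tested compounds plus 3 SD, cut at about 4.2% in these data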;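 also: 0% = DAX1-transfected cells with DMSO and 100% = empty-vector control cells with DMSO; inhibition shows as a rise in luminescence from relieved DAX1 repression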
Target sequence (P51843 207-470 limits assumed): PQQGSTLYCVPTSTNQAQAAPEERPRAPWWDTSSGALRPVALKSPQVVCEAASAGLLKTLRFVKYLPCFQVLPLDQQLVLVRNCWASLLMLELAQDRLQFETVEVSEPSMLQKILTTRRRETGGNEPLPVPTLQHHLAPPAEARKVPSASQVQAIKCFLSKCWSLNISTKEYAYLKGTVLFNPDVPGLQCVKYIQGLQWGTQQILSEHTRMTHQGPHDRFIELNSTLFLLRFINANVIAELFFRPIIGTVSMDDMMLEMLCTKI
Starred values were filed as active, the others as inactive; x = not tested or not shown; ! = repeats disagree. Rows were chosen to be rich in hits. Some 4.1% of all compounds tested hit in one or more screens of this group.

SMILES	hcDAF12 agonist	hgDAF-12 ag	ssDAF-12 act	DAX1 inh-1	DAX1 inh-2
Cc1[nH]ccc2cc3nc4ccccc4c3cc12	5.7*	3	1	-2	-1
Oc1cccc(N2CCN(c3cccc(O)c3)CC2)c1	2	9	0.9*	1	x
Cc1ccc(-c2csc(NC(=O)CSc3nc4ccccc4c(=O)n3CCCN(C)C)n2)cc1	1	13*	-1	1	2
COc1ccc(S(=O)(=O)N(C)C)cc1NC(=O)CCNC(=O)c1ccco1	0	-2	-1	0	1
Cc1sc2ncnc(NC(C)C(=O)O)c2c1C (stereo unspecified)	-1	-2	0	1	5.3*
CCn1cc(/C=C/C(=O)c2ccc(O)cc2)c(C)n1	5	15*	0	3	13*
CC(=O)c1ccc(OCc2cc(C(=O)N(C)Cc3ccon3)no2)cc1	-1	-1	-1	0	0
Cc1ccc(NC(=O)Nc2ccc3c(c2)OCO3)nc1	0	13*	-1	2	1
COc1ccc(C2CC(c3ccc4ccccc4c3OC(C)=O)=NN2C(C)=O)cc1 (stereo unspecified)	2	6	-1	1	5.4*
COC(=O)C1CN(Cc2ccc(C)cc2)CCS(=O)(=O)N1Cc1cn(Cc2ccccc2)nn1 (stereo unspecified)	-4	2	-1	-1	x
COc1cc(/C=N/NC(=O)Nc2ccccc2)ccc1OC(C)=O	3	12*	0	1	1
O=C(O)Cn1cc(C(=S)N2CCCCC2)c2ccccc21	3	0	-2	1	6.2*
CCc1nnc(NC(=O)CCn2cnc3ccccc3c2=O)s1	-2	-3	1.0*	0	x
COc1ccc(S(=O)(=O)N2CCN(CC(=O)NC(C)c3cccs3)CC2)cc1 (stereo unspecified)	1	-5	-1	-1	0
CC(C)c1ccc(NC(=O)CCNC(=O)N2CC(=O)Nc3ccccc32)cc1	-1	0	-1	3.9*	0
O=C(COc1ncnc2ccccc12)c1ccc2c(c1)OCCO2	5	11*	0	2	2
Cc1nn(C)c(C)c1NC(=O)CCl	4	-7	1.2*	-1	1
CC(OC(=O)CCNS(=O)(=O)c1ccc(Cl)cc1)C(=O)N(C)Cc1ccccc1 (stereo unspecified)	-2	-1	-1	-1	-1
COc1ccc(-c2sc3ccccc3c2-c2cc(OC)ccc2C=O)cc1	-1	0	-1	-1	x
CC(=O)Oc1oc(-c2ccccc2)nc1/C=N/c1ccccn1	2	6	-1	2	5.1*
CCc1nnc(NC(=O)Nc2ccccc2OC)s1	3	4	-2	1	2
Cc1nn(CC(=O)OC(C)C(=O)Nc2ccccc2[N+](=O)[O-])c(C)c1[N+](=O)[O-] (stereo unspecified)	1	-1	3.5*	0	0
NC(=O)c1cnn(-c2cc(Oc3ccccc3)ncn2)c1N	2	9	0	3.7*	2
Cc1ccc(NC(=O)c2cc(C)no2)cc1	1	4	-1	1	0
S=c1[nH]cnc2sc(Nc3ccccc3)nc12	5.8*	5	0	0	1
SMILES	hcDAF12 agonist	hgDAF-12 ag	ssDAF-12 act	DAX1 inh-1	DAX1 inh-2
Cc1nnc2n1CCCCC2	0	-1	-1	0	0
CN(C)CCSc1nnc2[nH]c3ccccc3c2n1	3	3	1.1*	1	0
O=C(COc1ccc(Br)cc1)N1CCNC1=O	-1	2	0	0	1
Cc1ccc(-c2c(NC(=O)Nc3ccc(F)cc3)nc3ncccn23)cc1	1	4	-1	-2	x
CCCCOc1ccc(C(=O)NC2CCCCN(Cc3ccc(Cl)cc3)C2=O)cc1 (stereo unspecified)	-5	-2	-1	-2	x
c1ccc2occc2c1	2	0	-1	0	4.3*
S=C(Nc1ccc(Br)cc1)OCCN1CCCC12CCC(c1ccccc1)CC2 (stereo unspecified)	1	1	-1	x	x
CCc1ccc(Nc2ncnc3nc[nH]c23)cc1	4	12*	0	3	5.3*
Cc1ccc(/C=C/C(=O)Nc2nccs2)o1	2	7	-1	2	3
COC(=O)[C@]12C[C@H](CC(=O)NCc3ccc(OC)c(OC)c3)C(=O)N(Cc3ccc(Cl)cc3Cl)C1=C[C@H](COCc1ccccc1)O[C@@H]2C	0	1	-1	-1	x
CCN(CC1CCCO1)C(=O)c1cc(COc2cc(C)c(Cl)c(C)c2)on1 (stereo unspecified)	5	7	1.5*	0	1
CCOc1ccc(-n2c(SCC(=O)c3ccccc3Cl)nnc2-c2ccncc2)cc1	0	1	-1	-1	x
O=C(NCCS(=O)(=O)NCCCc1ccccc1)c1ccccc1	-1	0	-1	0	2
CC(=O)Nc1cc2c(ccc3ccccc32)oc1=O	-2	3	-1	0	x
Cc1cc(OCc2cc(C(=O)N(C)Cc3ccccn3)no2)cc(C)c1Cl	1	11*	0	1	1
c1ccc(Cc2nc3ccccc3s2)cc1	5.8*	8	0	-1	2
CCN(CC)C(=O)CSc1ncnc2c(-c3cccs3)nsc12	2	2	0.9*	1	1
CCc1ccc(Nc2nc(C)cc(C)n2)cc1	3	11*	-1	1	0
O=C(O)CN(C1CCCCC1)S(=O)(=O)c1ccc(F)cc1	-2	0	-2	0	1
Cc1csc(NC(=O)c2cccn2C)n1	5	12*	0	3	2
CCN1CCN(C(=O)c2cc(COc3ccc(C(C)=O)cc3OC)on2)CC1	5	12*	0	1	2
c1csc(-c2nnsc2-c2nc3ccccc3[nH]2)c1	3	4	1.4*	0	1
CCCC[C@@H]1C(=O)N2N=Cc3cc(C)c(C)cc3[C@H]2N2N=Cc3cc(C)c(C)cc3[C@@H]12	-3	-4	-1	0	x
O=S1(=O)c2ccc(N3CCN(Cc4ccccc4F)CC3)cc2Oc2ccccc2CN1Cc1cn(Cc2cccc(F)c2)nn1	-1	-2	-2	-1	x
CCOC(=O)c1sc(NC(=O)CSc2nncn2C)nc1C	1	4	-2	0	5.2*
Cc1cccc2c(C(=O)O)c3cccc(C)c3nc12	5	7	1.3*	0	0
Cc1nc(SCC(=O)N(C)C2(C#N)CCCCC2)c2ccccc2n1	-1	1	-1	0	0
CC(C)CN1CCN(Cc2c[nH]c3ccccc23)CC1CCO (stereo unspecified)	3	1	1	0	-1
CN(C)C(=O)C(=O)c1c(-c2ccccc2)cc2ccccn12	-2	-4	-1	1	1
